The record followed here is ChEMBL document CHEMBL3433997, “St. Jude Leishmania screening dataset” (2016).

Each structure is given as a SMILES string.

The test addresses Glucose transporter (Leishmania mexicana) (UniProt O61059). Put plainly: ST_JUDE_LEISH: Cytotoxicity at 2uM final concentration against transgenic Leishmania Mexicana promastigotes LmGT2 that are glucose transport deficient and complemented with the L. Mexicana glucose transporter 2. Activity is measured by DNA content using SYBR green in vitro. The class given is functional.
For `CCNc1cc(C(=O)N[C@@H](Cc2ccccc2)[C@H](O)CNC(C)(C)Cc2ccccc2)cc(N2CCCC2=O)c1`, the inhibition was 0.81%.

Take `CCOC(=O)N1CCN(CCCNc2c3ccc(Cl)cc3nc3ccc(OC)cc23)CC1`: the inhibition is 1.42%. Then `CO/C(=C\C=C\c1cc2cc(Cl)c(Cl)cc2[nH]1)C(=O)NCCCN1CCN(c2ccc(OC)cc2)CC1`, with 1.28%; and `CCC(C)CN1CCN(c2ccc(NC(=O)c3cccs3)cc2)C(C)C1` (stereo unspecified), with 5.37%. Then `CC(C)(C)c1ccc2[nH]c(-c3ccc(C(=O)NCCCc4ccccc4)cc3)nc2c1`, with -0.47%; and `CN1CCN(c2ncnc3ccc(NC(=O)Nc4ccc(Cl)c(Cl)c4)cc23)CC1`, with 5.24%; and `CCCCCCCCCCNCC(O)c1ccc(O)c(C(=O)OC)c1` (stereo unspecified), with 0.52%. Take `C[C@H](NC(=O)[C@H](CCCCNC(=O)OC(C)(C)C)NC(=O)OC(C)(C)c1ccc(-c2ccccc2)cc1)C(=O)OCc1ccccc1`: the inhibition amounted to 1.84%. `CC(C)(C)c1ccc(NC(=O)c2cccc(CN3CCCN(CC4CCCCC4)CC3)c2)cc1`: the inhibition was 3.88%. To `Brc1cc(CNCCCNc2nc3ccccc3[nH]2)sc1Br` belongs 6.32%; to `O=C(NCCCCCN1CCC(c2c[nH]c3ccccc23)CC1)Nc1ccc(Cl)c(Cl)c1`, 1.89%. With `COc1cc(Cc2cnc(N)nc2N)ccc1Oc1ccc(N)cc1`, the inhibition came out at 0.97%. Then `Cc1cc(Cl)ccc1OC(C)C(=O)N1CCc2ccccc21` (stereo unspecified), with -0.66%; and `CCC1N=C(N)N=C(N)N1OCc1cccc2ccccc12` (stereo unspecified), with 1.16%; and `CC1CCCCN1Cc1cccc(-c2c[nH]c3nc(NC4CCCC4)ncc23)c1` (stereo unspecified), with 6.08%. Then `N#Cc1cccc(-c2ccc(C(=O)Nc3ccc4c(c3)CCN(C3CCC3)CC4)cn2)c1`, with 5.26%.
